# Test results as given in publication PMC11006913.
# Experiments:
# Assay in all cases: PBM; 200 nM protein, PBS
# Settings in all cases: dsDNA, one strand shown
# [1] = molecular target: HESX1 (Homo sapiens, UniProt Q9UBX0 95-180, R165K)
# [2] = molecular target: ALX4 (Homo sapiens, UniProt Q9H161 200-286)
# [3] = molecular target: ALX4 (Homo sapiens, UniProt Q9H161 200-286, Q225E)
# [4] = molecular target: HESX1 (Homo sapiens, UniProt Q9UBX0 95-180)
# [5] = molecular target: HESX1 (Homo sapiens, UniProt Q9UBX0 95-180, R109Q)
# Sequence of HESX1 (Homo sapiens, UniProt Q9UBX0 95-180, R109Q) (Q9UBX0 95-180 R109Q): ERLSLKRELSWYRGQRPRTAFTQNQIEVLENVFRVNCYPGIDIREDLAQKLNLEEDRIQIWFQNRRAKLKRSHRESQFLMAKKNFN
# [6] = molecular target: HESX1 (Homo sapiens, UniProt Q9UBX0 95-180, P111T)
# Sequence of HESX1 (Homo sapiens, UniProt Q9UBX0 95-180, P111T) (Q9UBX0 95-180 P111T): as the sequence (Q9UBX0 95-180 R109Q) above, with Q15R, P17T counted along it
# [7] = molecular target: HESX1 (Homo sapiens, UniProt Q9UBX0 95-180, F115L)
# Sequence of HESX1 (Homo sapiens, UniProt Q9UBX0 95-180, F115L) (Q9UBX0 95-180 F115L): as the sequence (Q9UBX0 95-180 R109Q) above, with Q15R, F21L counted along it
# [8] = molecular target: MSX2 (Homo sapiens, UniProt P35548 130-214, R199I)
# Sequence of MSX2 (Homo sapiens, UniProt P35548 130-214, R199I) (P35548 130-214 R199I): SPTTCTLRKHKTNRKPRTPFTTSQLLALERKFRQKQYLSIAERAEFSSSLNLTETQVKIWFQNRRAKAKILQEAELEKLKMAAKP
# [9] = molecular target: ALX1 (Homo sapiens, UniProt Q15699 118-204, L144V)
# Sequence of ALX1 (Homo sapiens, UniProt Q15699 118-204, L144V) (Q15699 118-204 L144V): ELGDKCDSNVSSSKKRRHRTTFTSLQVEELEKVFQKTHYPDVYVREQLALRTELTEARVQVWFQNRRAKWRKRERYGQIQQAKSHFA
# [10] = molecular target: ALX1 (Homo sapiens, UniProt Q15699 118-204, L144R)
# Sequence of ALX1 (Homo sapiens, UniProt Q15699 118-204, L144R) (Q15699 118-204 L144R): as the sequence (Q15699 118-204 L144V) above, with V27R counted along it
# [11] = molecular target: MSX2 (Homo sapiens, UniProt P35548 130-214)
# Sequence of MSX2 (Homo sapiens, UniProt P35548 130-214) (P35548 130-214): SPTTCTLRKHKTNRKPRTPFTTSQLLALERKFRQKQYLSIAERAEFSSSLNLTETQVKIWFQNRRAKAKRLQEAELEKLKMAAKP
# [12] = molecular target: PROP1 (Homo sapiens, UniProt O75360 56-141, R99H)
# Sequence of PROP1 (Homo sapiens, UniProt O75360 56-141, R99H) (O75360 56-141 R99H): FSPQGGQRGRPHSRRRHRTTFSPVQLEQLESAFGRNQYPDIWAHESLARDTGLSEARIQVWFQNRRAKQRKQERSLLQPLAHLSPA
# [13] = molecular target: MSX2 (Homo sapiens, UniProt P35548 130-214, F161Y)
# Sequence of MSX2 (Homo sapiens, UniProt P35548 130-214, F161Y) (P35548 130-214 F161Y): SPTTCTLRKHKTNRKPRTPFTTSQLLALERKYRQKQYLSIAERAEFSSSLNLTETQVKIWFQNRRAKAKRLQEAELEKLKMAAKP
# [14] = molecular target: ALX1 (Homo sapiens, UniProt Q15699 118-204)
# Sequence of ALX1 (Homo sapiens, UniProt Q15699 118-204) (Q15699 118-204): as the sequence (Q15699 118-204 L144V) above, with V27L counted along it
# [15] = molecular target: VAX1 (Homo sapiens, UniProt Q5SQQ9 86-172)
# Sequence of VAX1 (Homo sapiens, UniProt Q5SQQ9 86-172) (Q5SQQ9 86-172): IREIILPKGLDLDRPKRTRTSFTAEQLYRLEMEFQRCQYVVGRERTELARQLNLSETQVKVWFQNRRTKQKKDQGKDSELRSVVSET
# [16] = molecular target: VAX1 (Homo sapiens, UniProt Q5SQQ9 86-172, T142I)
# Sequence of VAX1 (Homo sapiens, UniProt Q5SQQ9 86-172, T142I) (Q5SQQ9 86-172 T142I): as the sequence (Q5SQQ9 86-172) above, with T57I counted along it
# [17] = molecular target: VAX1 (Homo sapiens, UniProt Q5SQQ9 86-172, K157R)
# Sequence of VAX1 (Homo sapiens, UniProt Q5SQQ9 86-172, K157R) (Q5SQQ9 86-172 K157R): as the sequence (Q5SQQ9 86-172) above, with K72R counted along it
# [18] = molecular target: PROP1 (Homo sapiens, UniProt O75360 56-141)
# Sequence of PROP1 (Homo sapiens, UniProt O75360 56-141) (O75360 56-141): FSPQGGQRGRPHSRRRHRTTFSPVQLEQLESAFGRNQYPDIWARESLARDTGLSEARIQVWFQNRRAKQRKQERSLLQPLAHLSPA
# [19] = molecular target: PROP1 (Homo sapiens, UniProt O75360 56-141, F88S)
# Sequence of PROP1 (Homo sapiens, UniProt O75360 56-141, F88S) (O75360 56-141 F88S): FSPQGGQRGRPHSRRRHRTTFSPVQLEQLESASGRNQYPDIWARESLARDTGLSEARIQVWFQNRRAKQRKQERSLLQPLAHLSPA
# Sequence of HESX1 (Homo sapiens, UniProt Q9UBX0 95-180) (Q9UBX0 95-180): as the sequence (Q9UBX0 95-180 R109Q) above, with Q15R counted along it
# Sequence of HESX1 (Homo sapiens, UniProt Q9UBX0 95-180, R165K) (Q9UBX0 95-180 R165K): as the sequence (Q9UBX0 95-180 R109Q) above, with Q15R, R71K counted along it
# Sequence of ALX4 (Homo sapiens, UniProt Q9H161 200-286, Q225E) (Q9H161 200-286 Q225E): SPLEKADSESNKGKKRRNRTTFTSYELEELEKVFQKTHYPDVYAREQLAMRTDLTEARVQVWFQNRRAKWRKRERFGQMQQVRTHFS
# Sequence of ALX4 (Homo sapiens, UniProt Q9H161 200-286) (Q9H161 200-286): as the sequence (Q9H161 200-286 Q225E) above, with E26Q counted along it
sequence,measurement,setting,value
CCCAGTGC,binding signal,[1],"6.38 upbm affinity estimate (log intensity, higher = more binding, comparable within an allelic series)"
same,binding signal,[2],"8 upbm affinity estimate (log intensity, higher = more binding, comparable within an allelic series)"
same,binding signal,[3],"8.11 upbm affinity estimate (log intensity, higher = more binding, comparable within an allelic series)"
same,binding signal,[4],"6.3 upbm affinity estimate (log intensity, higher = more binding, comparable within an allelic series)"
same,binding signal,[5],"6.56 upbm affinity estimate (log intensity, higher = more binding, comparable within an allelic series)"
same,binding signal,[6],"6.45 upbm affinity estimate (log intensity, higher = more binding, comparable within an allelic series)"
same,binding signal,[7],"6.56 upbm affinity estimate (log intensity, higher = more binding, comparable within an allelic series)"
ATTATTTG,binding signal,[1],"8.97 upbm affinity estimate (log intensity, higher = more binding, comparable within an allelic series)"
same,binding signal,[4],"8.9 upbm affinity estimate (log intensity, higher = more binding, comparable within an allelic series)"
AGTAATTG,binding signal,[1],"11.8 upbm affinity estimate (log intensity, higher = more binding, comparable within an allelic series)"
same,binding signal,[4],"12 upbm affinity estimate (log intensity, higher = more binding, comparable within an allelic series)"
same,binding signal,[8],"12.5 upbm affinity estimate (log intensity, higher = more binding, comparable within an allelic series)"
same,binding signal,[9],"11.4 upbm affinity estimate (log intensity, higher = more binding, comparable within an allelic series)"
same,binding signal,[10],"10.9 upbm affinity estimate (log intensity, higher = more binding, comparable within an allelic series)"
same,binding signal,[11],"13.7 upbm affinity estimate (log intensity, higher = more binding, comparable within an allelic series)"
same,binding signal,[5],"8.47 upbm affinity estimate (log intensity, higher = more binding, comparable within an allelic series)"
same,binding signal,[12],"11 upbm affinity estimate (log intensity, higher = more binding, comparable within an allelic series)"
same,binding signal,[6],"10.3 upbm affinity estimate (log intensity, higher = more binding, comparable within an allelic series)"
same,binding signal,[13],"13.4 upbm affinity estimate (log intensity, higher = more binding, comparable within an allelic series)"
same,binding signal,[7],"7.48 upbm affinity estimate (log intensity, higher = more binding, comparable within an allelic series)"
same,binding signal,[14],"12 upbm affinity estimate (log intensity, higher = more binding, comparable within an allelic series)"
AGGACCCC,binding signal,[1],"6.46 upbm affinity estimate (log intensity, higher = more binding, comparable within an allelic series)"
same,binding signal,[4],"6.46 upbm affinity estimate (log intensity, higher = more binding, comparable within an allelic series)"
same,binding signal,[5],"6.63 upbm affinity estimate (log intensity, higher = more binding, comparable within an allelic series)"
same,binding signal,[6],"6.47 upbm affinity estimate (log intensity, higher = more binding, comparable within an allelic series)"
same,binding signal,[7],"6.62 upbm affinity estimate (log intensity, higher = more binding, comparable within an allelic series)"
AGTCGCGC,binding signal,[1],"6.38 upbm affinity estimate (log intensity, higher = more binding, comparable within an allelic series)"
same,binding signal,[4],"6.32 upbm affinity estimate (log intensity, higher = more binding, comparable within an allelic series)"
same,binding signal,[5],"6.51 upbm affinity estimate (log intensity, higher = more binding, comparable within an allelic series)"
same,binding signal,[15],"7.29 upbm affinity estimate (log intensity, higher = more binding, comparable within an allelic series)"
same,binding signal,[6],"6.45 upbm affinity estimate (log intensity, higher = more binding, comparable within an allelic series)"
same,binding signal,[7],"6.58 upbm affinity estimate (log intensity, higher = more binding, comparable within an allelic series)"
same,binding signal,[16],"7.12 upbm affinity estimate (log intensity, higher = more binding, comparable within an allelic series)"
same,binding signal,[17],"7.18 upbm affinity estimate (log intensity, higher = more binding, comparable within an allelic series)"
CAAGCCGC,binding signal,[1],"6.58 upbm affinity estimate (log intensity, higher = more binding, comparable within an allelic series)"
same,binding signal,[4],"6.44 upbm affinity estimate (log intensity, higher = more binding, comparable within an allelic series)"
same,binding signal,[18],"6.56 upbm affinity estimate (log intensity, higher = more binding, comparable within an allelic series)"
same,binding signal,[5],"6.54 upbm affinity estimate (log intensity, higher = more binding, comparable within an allelic series)"
same,binding signal,[12],"6.8 upbm affinity estimate (log intensity, higher = more binding, comparable within an allelic series)"
same,binding signal,[6],"6.58 upbm affinity estimate (log intensity, higher = more binding, comparable within an allelic series)"
same,binding signal,[19],"6.57 upbm affinity estimate (log intensity, higher = more binding, comparable within an allelic series)"
same,binding signal,[7],"6.56 upbm affinity estimate (log intensity, higher = more binding, comparable within an allelic series)"
AGATTGGG,binding signal,[1],"7.4 upbm affinity estimate (log intensity, higher = more binding, comparable within an allelic series)"
same,binding signal,[4],"7.61 upbm affinity estimate (log intensity, higher = more binding, comparable within an allelic series)"
same,binding signal,[5],"7.3 upbm affinity estimate (log intensity, higher = more binding, comparable within an allelic series)"
same,binding signal,[6],"7.23 upbm affinity estimate (log intensity, higher = more binding, comparable within an allelic series)"
CGTGCCAC,binding signal,[1],"6.27 upbm affinity estimate (log intensity, higher = more binding, comparable within an allelic series)"
same,binding signal,[4],"6.24 upbm affinity estimate (log intensity, higher = more binding, comparable within an allelic series)"
same,binding signal,[5],"6.45 upbm affinity estimate (log intensity, higher = more binding, comparable within an allelic series)"
same,binding signal,[6],"6.56 upbm affinity estimate (log intensity, higher = more binding, comparable within an allelic series)"
same,binding signal,[7],"6.43 upbm affinity estimate (log intensity, higher = more binding, comparable within an allelic series)"
ACATGGCG,binding signal,[1],"6.32 upbm affinity estimate (log intensity, higher = more binding, comparable within an allelic series)"
same,binding signal,[4],"6.4 upbm affinity estimate (log intensity, higher = more binding, comparable within an allelic series)"
same,binding signal,[5],"6.43 upbm affinity estimate (log intensity, higher = more binding, comparable within an allelic series)"
same,binding signal,[6],"6.38 upbm affinity estimate (log intensity, higher = more binding, comparable within an allelic series)"
same,binding signal,[7],"6.49 upbm affinity estimate (log intensity, higher = more binding, comparable within an allelic series)"
CCACTGCG,binding signal,[1],"6.48 upbm affinity estimate (log intensity, higher = more binding, comparable within an allelic series)"
same,binding signal,[4],"6.49 upbm affinity estimate (log intensity, higher = more binding, comparable within an allelic series)"
same,binding signal,[5],"6.5 upbm affinity estimate (log intensity, higher = more binding, comparable within an allelic series)"
same,binding signal,[6],"6.5 upbm affinity estimate (log intensity, higher = more binding, comparable within an allelic series)"
same,binding signal,[7],"6.42 upbm affinity estimate (log intensity, higher = more binding, comparable within an allelic series)"
